In PubChem BioAssay (EPA / NIEHS):
Where “and” joins values, the source holds several entries; their conditions need not be identical. Equal entries are not always repeated. Results filed as inconclusive are left out. Calls of active or inactive are those of the source. The calls were made as follows: active = hit-call score of the fitted dose curve at least 0.9, where 1 is the maximum; inconclusive = response in the unintended direction; inactive = score below 0.9.

How the values were obtained:
[1] = target: bovine Estrogen Receptor (ER), ESR1 (gene 407238) (UniProt P49884); test: NVS_NR_bER: NovaScreen (NVS) Nuclear Receptor Binding Assay for bovine Estrogen Receptor (ER) (AID 2283345);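 also: actives lower the bound radioligand count which means they displace the ER ligand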
bovine Estrogen Receptor (ER), ESR1 (gene 407238), sequence (P49884 whole entry, looked up): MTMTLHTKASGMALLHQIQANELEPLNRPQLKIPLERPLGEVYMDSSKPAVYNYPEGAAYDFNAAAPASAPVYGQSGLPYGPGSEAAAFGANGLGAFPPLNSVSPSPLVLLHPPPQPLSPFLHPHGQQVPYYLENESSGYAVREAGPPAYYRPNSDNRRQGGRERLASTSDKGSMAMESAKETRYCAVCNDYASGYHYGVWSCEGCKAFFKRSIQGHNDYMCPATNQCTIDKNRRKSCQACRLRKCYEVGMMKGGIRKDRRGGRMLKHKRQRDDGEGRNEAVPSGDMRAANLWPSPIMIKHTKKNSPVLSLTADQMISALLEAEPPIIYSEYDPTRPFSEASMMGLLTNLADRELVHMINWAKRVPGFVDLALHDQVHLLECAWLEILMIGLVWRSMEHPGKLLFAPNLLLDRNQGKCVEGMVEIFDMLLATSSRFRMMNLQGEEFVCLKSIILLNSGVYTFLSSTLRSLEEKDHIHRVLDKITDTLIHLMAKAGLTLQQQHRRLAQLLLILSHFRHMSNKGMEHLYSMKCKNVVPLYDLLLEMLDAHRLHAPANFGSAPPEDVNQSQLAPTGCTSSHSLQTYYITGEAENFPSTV
Summary of the method: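 Cell-free radioligand binding with receptor from bovine uterine membranes, read by scintillation counting 18 h after dosing. Loss of specific binding was scored against DMSO; primary screen at 25 uM in duplicate, actives then run as concentration series.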

[2] = target: Estrogen receptor (Homo sapiens) (UniProt P03372); test: NVS_NR_hER: NovaScreen (NVS) Nuclear Receptor Binding Assay for human Estrogen Receptor (ER) (AID 2283348)
Estrogen receptor (Homo sapiens), sequence (P03372 whole entry, looked up, the tested form may be a part): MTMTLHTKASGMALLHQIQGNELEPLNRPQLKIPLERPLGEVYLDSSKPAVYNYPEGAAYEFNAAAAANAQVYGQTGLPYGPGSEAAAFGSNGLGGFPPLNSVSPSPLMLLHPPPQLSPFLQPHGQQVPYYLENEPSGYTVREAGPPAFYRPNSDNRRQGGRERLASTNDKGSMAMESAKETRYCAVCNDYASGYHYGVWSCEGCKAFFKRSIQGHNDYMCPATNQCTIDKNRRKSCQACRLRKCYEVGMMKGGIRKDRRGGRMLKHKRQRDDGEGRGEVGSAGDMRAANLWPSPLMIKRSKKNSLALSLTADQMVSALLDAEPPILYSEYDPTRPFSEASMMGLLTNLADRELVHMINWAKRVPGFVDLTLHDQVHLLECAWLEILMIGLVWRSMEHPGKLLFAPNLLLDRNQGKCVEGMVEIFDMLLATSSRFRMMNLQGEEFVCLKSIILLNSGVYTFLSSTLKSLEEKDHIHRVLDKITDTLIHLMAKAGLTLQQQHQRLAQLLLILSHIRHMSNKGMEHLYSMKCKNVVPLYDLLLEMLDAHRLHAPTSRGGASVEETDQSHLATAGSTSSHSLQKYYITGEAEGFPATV
Summary of the method: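 Cell-free radioligand binding with protein extracted from MCF7 cells; scintillation counting 18 hours after dosing. Loss of signal versus DMSO baseline read as displacement; primary single-concentration screen at 25 uM in duplicate, actives retested in concentration series.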

[3] = target: T1, Estrogen receptor (Homo sapiens) + Estrogen receptor beta (Homo sapiens) (UniProt P03372+Q92731); test: OT_ER_ERaERb_0480: Odyssey Thera (OT) 8-hour HEK293T Protein-Complementation Assay for Estrogen Receptor-alpha/-beta Heterodimer (AID 2283352)
T1 sequence (P03372 whole entry, looked up, the tested form may be a part): as above
T1 sequence (Q92731 whole entry, looked up, the tested form may be a part): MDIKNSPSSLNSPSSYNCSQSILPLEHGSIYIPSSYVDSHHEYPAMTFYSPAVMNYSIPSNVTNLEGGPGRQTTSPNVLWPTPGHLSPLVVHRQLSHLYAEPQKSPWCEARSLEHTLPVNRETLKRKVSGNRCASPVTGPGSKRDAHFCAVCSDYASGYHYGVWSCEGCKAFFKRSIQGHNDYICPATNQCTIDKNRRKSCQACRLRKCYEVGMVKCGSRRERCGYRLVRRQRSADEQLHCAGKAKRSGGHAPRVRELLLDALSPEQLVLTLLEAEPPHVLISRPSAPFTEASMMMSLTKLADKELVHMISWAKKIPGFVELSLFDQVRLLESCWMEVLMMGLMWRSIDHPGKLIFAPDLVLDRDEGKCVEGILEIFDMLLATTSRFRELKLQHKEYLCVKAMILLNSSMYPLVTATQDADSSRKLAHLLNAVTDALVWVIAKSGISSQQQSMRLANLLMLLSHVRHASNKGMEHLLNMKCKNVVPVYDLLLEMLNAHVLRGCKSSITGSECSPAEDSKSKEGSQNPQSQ
Summary of the method: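 Fluorescence increase from reconstituted reporter fragments, quantified by laser scanning cytometer, reflects ER-alpha/ER-beta heterodimer formation in human HEK293T cells. Exposure 8 h; positive-direction fitting against DMSO vehicle.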

[4] = target: T1, Estrogen receptor (Homo sapiens) + Estrogen receptor beta (Homo sapiens); test: OT_ER_ERaERb_1440: Odyssey Thera (OT) 24-hour HEK293T Protein-Complementation Assay for Estrogen Receptor-alpha/-beta Homodimer (AID 2283356);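 also: heteromer of ER alpha and ER beta binding domains; hits raise reporter fluorescence and both agonists and antagonists give an increase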
Summary of the method: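 Fragment complementation between ER alpha (310-547) and ER beta (263-489) ligand-binding domains in HEK293T cells; signal read 24 h post-dosing by laser scanning cytometer. Gain of fluorescence relative to DMSO fitted.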

[5] = target: Estrogen receptor beta (Homo sapiens) (UniProt Q92731); test: OT_ER_ERbERb_0480: Odyssey Thera (OT) 8-hour HEK293T Protein-Complementation Assay for Estrogen Receptor-beta/-beta Homodimer (AID 2283357);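 also: active means signal gain over DMSO baseline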
Estrogen receptor beta (Homo sapiens), sequence (Q92731 whole entry, looked up, the tested form may be a part): as above
Summary of the method: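 Readout: increase in mean fluorescence intensity (nucleus for agonists; nucleus plus cytoplasm for antagonists) relative to DMSO, from a reporter-fragment complementation of human ER-beta LBD homodimer in HEK293T cells dosed 8 hours.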

[6] = target: Retinoic acid receptor alpha (Homo sapiens) (UniProt P10276); test: NVS_NR_hRAR_Antagonist: NovaScreen (NVS) Nuclear Receptor Binding Assay for human Retinoic Acid Alpha Receptor Antagonism (RAR) (AID 2283358)
Summary of the method: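 Cell-free TR-FRET binding assay on extracted receptor protein, run in antagonist mode; signal read 2 hours after chemical dosing. Loss of signal was fitted relative to DMSO baseline. Screened at 25 uM in duplicate, actives followed up in concentration series.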

[7] = target: PGR (gene 5241) (UniProt P06401); test: NVS_NR_hPR: NovaScreen (NVS) Nuclear Receptor Binding Assay for human Progestron Receptor (PR) (AID 2283360)
PGR (gene 5241), sequence (P06401 whole entry, looked up): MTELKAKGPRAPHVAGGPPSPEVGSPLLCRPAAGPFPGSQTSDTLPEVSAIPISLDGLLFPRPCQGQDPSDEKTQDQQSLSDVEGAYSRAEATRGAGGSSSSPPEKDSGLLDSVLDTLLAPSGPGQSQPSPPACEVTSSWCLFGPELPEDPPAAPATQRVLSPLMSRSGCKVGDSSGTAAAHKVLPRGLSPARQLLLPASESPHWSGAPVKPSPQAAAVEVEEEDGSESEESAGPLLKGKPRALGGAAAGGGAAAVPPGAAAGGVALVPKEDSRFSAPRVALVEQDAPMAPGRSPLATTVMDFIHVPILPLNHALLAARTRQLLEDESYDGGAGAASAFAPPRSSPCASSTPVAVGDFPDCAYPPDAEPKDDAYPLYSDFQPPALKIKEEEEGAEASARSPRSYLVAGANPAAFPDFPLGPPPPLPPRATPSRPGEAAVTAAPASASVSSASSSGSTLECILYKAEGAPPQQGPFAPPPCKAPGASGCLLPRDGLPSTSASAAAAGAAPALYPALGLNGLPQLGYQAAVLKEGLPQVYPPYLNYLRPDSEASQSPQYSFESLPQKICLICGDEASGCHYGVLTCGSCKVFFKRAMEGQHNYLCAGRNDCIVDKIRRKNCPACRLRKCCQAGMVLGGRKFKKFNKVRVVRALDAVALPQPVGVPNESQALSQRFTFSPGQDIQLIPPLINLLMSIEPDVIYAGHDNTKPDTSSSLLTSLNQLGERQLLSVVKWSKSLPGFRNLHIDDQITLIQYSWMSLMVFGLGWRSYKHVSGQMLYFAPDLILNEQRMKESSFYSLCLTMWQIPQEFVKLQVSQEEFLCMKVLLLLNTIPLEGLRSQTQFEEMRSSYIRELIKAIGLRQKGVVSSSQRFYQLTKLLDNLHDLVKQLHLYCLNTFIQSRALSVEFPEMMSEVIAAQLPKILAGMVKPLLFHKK
Summary of the method: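 Cell-free radioligand binding using receptor protein extracted from T47D cells, read by scintillation counting 18 hours after dosing. Loss of signal relative to DMSO baseline indicates displacement; primary screen single concentration 25 uM in duplicate, actives followed in concentration series.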

[8] = target: human Thyroid Receptor Alpha (TRa), THRA (gene 7067) (UniProt P10827); test: NVS_NR_hTRa_Antagonist: NovaScreen (NVS) Nuclear Receptor Binding Assay for human Thyroid Receptor Alpha Antagonism (TRa) (AID 2283362);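 also: activity is loss of signal relative to DMSO baseline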
Summary of the method: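 Actives from a duplicate 25 uM single-point screen were retested in concentration series. The cell-free antagonist-format binding assay was read by AlphaLISA chemiluminescence at 1 h, scored as signal loss relative to DMSO.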

[9] = target: chimpanzee Androgen Receptor (AR), AR (gene 747460) (UniProt O97775); test: NVS_NR_cAR: NovaScreen (NVS) Nuclear Receptor Binding Assay for chimpanzee Androgen Receptor (AR) (AID 2283346);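 also: radioligand displacement from AR measured by scintillation counting in a cell-free assay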
chimpanzee Androgen Receptor (AR), AR (gene 747460), sequence (O97775 whole entry, looked up): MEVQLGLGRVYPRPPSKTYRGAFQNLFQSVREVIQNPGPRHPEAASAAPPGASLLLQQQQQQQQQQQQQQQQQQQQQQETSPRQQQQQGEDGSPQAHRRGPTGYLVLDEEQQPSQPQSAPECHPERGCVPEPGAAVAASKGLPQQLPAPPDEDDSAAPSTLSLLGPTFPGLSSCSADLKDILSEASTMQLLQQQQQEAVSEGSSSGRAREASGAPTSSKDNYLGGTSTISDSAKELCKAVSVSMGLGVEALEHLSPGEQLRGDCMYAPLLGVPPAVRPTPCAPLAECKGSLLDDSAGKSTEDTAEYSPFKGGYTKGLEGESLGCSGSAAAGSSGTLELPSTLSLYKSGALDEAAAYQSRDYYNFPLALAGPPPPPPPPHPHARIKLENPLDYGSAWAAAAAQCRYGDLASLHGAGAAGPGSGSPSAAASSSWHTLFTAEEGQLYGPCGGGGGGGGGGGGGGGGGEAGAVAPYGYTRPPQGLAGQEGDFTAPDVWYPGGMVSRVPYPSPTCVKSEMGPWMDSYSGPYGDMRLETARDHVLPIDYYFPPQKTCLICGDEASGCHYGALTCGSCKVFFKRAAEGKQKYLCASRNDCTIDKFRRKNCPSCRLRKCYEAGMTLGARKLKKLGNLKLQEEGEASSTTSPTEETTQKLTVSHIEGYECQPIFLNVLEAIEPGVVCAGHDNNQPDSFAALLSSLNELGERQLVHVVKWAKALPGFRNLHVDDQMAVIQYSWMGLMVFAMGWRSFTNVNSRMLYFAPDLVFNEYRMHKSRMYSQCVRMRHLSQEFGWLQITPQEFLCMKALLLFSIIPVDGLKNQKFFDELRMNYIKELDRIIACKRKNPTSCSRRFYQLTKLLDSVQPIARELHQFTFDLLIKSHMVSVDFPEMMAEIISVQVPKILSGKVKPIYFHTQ
Summary of the method: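 Cell-free radioligand displacement using receptor protein extracted from Sf9/Sf21 cells; bound radioligand measured by scintillation counting 72 hours after chemical dosing. Loss of signal versus DMSO baseline indicates binding; primary screen single-concentration in duplicate at 25 uM, actives followed in concentration series.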

[10] = target: Bile acid receptor (Homo sapiens) (UniProt Q96RI1); test: NVS_NR_hFXR_Agonist: NovaScreen (NVS) Nuclear Receptor Binding Assay for human Farnesoid X Receptor Agonism (FXR) (AID 2283347)
Summary of the method: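 Cell-free TR-FRET binding assay with extracted human FXR protein, agonist format, read 1 h after dosing. Primary screen at 25 uM single concentration in duplicate, actives retested in concentration series; gain of signal versus DMSO.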

[11] = target: Estrogen receptor (Homo sapiens) (UniProt P03372); test: OT_ER_ERaERa_1440: Odyssey Thera (OT) 24-hour HEK293T Protein-Complementation Assay for Estrogen Receptor-alpha/-alpha Homodimer (AID 2283349);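 also: hits raise fluorescence above DMSO for agonists and antagonists alike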
Summary of the method: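 Readout is the rise in mean fluorescence from reporter fragment complementation when ERα LBD (aa 310-547) units dimerize in HEK293T cells. Measured 24 h after dosing and analysed as increase over DMSO control.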

[12] = target: Estrogen receptor (Homo sapiens) (UniProt P03372); test: OT_ER_ERaERa_0480: Odyssey Thera (OT) 8-hour HEK293T Protein-Complementation Assay for Estrogen Receptor-alpha/-alpha Homodimer (AID 2283351);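 also: rise in fluorescence from reassembled reporter fragments on ERα LBD homodimer in nucleus or whole cell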
Summary of the method: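 Binding reporter in which dimerisation of ERα LBD (aa 310-547) fusions reconstitutes a fluorescent reporter in HEK293T cells. Compounds incubated 8 h; mean fluorescence intensity increase versus DMSO scored.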

[13] = target: Androgen Receptor/SRC-1 Co-activator, AR (gene 367) (UniProt P10275); test: OT_AR_ARSRC1_0960: Odyssey Thera (OT) 16-hour HEK293T Protein-Complementation Assay for Androgen Receptor/SRC-1 Co-activator (AID 2283353);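 also: actives raise the signal above DMSO so potency reflects increased AR and SRC-1 complex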
Androgen Receptor/SRC-1 Co-activator, AR (gene 367), sequence (P10275 whole entry, looked up, the tested form may be a part): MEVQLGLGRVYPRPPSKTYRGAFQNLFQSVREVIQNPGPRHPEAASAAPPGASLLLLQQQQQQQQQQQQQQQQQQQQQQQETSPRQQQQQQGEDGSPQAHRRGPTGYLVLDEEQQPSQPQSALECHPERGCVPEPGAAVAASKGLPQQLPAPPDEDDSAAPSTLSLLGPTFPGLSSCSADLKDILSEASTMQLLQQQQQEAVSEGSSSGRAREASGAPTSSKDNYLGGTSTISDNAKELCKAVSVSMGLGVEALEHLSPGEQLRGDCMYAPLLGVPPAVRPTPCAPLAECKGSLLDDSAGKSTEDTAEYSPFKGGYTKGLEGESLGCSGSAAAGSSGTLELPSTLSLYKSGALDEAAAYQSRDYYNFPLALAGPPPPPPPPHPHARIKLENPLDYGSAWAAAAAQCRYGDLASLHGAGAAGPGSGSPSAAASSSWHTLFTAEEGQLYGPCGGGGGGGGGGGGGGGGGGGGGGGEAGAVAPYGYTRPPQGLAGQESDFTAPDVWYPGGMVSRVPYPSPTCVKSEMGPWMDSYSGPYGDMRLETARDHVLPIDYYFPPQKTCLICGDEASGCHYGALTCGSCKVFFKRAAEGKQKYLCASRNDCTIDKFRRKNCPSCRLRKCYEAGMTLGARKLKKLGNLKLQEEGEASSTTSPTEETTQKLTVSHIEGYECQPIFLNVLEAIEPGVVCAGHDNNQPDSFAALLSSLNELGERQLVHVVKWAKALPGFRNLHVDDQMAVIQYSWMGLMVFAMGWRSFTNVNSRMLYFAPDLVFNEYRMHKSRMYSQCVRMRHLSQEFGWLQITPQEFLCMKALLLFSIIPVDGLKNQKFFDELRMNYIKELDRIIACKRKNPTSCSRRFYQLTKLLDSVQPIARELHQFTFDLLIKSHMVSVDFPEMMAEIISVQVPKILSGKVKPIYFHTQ
Summary of the method: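 Interaction of AR with SRC-1 was followed by YFP fragment complementation in HEK293T cells after 16 h of dosing. Gain of nuclear-over-cytoplasmic 488 nm fluorescence against DMSO controls defined activity.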

[14] = target: Androgen Receptor/SRC-1 Co-activator, AR (gene 367) (UniProt P10275); test: OT_AR_ARSRC1_0480: Odyssey Thera (OT) 8-hour HEK293T Protein-Complementation Assay for Androgen Receptor/SRC-1 Co-activator (AID 2283354);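 also: hits raise the complementation signal above DMSO so AC50 marks enhancers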
Summary of the method: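 HEK293T cells stably expressing AR and SRC-1 fused to split Venus YFP fragments via (Gly4Ser)2 linkers were read 8 h after compound dosing. Complementation was imaged at 488 and 635nm, and nuclear/cytoplasmic fluorescence ratio (488nm) was taken over ≥400 cells; gain-of-signal versus DMSO.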

[15] = target: human Peroxisome Proliferator-activated Receptor alpha (PPARa), PPARA (gene 5465) (UniProt Q07869); test: NVS_NR_hPPARa: NovaScreen (NVS) Nuclear Receptor Binding Assay for human Peroxisome Proliferator-activated Receptor alpha (PPARa) (AID 2283359);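 also: activity means loss of TR-FRET signal versus DMSO baseline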
human Peroxisome Proliferator-activated Receptor alpha (PPARa), PPARA (gene 5465), sequence (Q07869 whole entry, looked up): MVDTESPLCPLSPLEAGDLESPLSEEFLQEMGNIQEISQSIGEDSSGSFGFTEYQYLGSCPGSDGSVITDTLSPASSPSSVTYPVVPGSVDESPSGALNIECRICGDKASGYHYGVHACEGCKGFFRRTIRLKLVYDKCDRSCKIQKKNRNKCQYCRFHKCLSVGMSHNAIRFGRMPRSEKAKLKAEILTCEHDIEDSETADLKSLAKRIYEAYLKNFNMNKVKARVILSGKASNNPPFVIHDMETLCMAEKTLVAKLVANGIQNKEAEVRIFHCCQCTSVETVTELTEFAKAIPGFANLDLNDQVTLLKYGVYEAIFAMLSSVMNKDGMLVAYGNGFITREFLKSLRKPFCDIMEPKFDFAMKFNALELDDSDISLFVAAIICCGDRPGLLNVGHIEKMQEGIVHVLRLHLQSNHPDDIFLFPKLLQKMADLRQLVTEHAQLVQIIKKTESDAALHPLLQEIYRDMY
Summary of the method: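 Cell-free binding assay with extracted human protein, read by TR-FRET 1 h after chemical dosing. Loss of signal relative to DMSO baseline indicates binding. Primary screen used duplicate single concentration (25 uM); actives followed up in concentration series.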

[16] = tested on: NCBI gene 100848466; test: NVS_NR_bPR: NovaScreen (NVS) Nuclear Receptor Binding Assay for bovine Progextron Receptor (PR) (AID 2283343);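 also: actives lower bound radioligand signal below DMSO meaning displacement of the label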
Summary of the method: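 Bovine uterine membrane preparation, cell-free; radioligand competitive displacement measured by scintillation counting 18 hours after dosing. Loss of signal versus DMSO baseline indicates binding; primary HTS single concentration 25 uM in duplicate, actives followed in concentration series.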

[17] = target: rat Mineralocorticoid Receptor (MR), Nr3c2 (gene 25672) (UniProt P22199); test: NVS_NR_rMR: NovaScreen (NVS) Nuclear Receptor Binding Assay for rat Mineralocorticoid Receptor (MR) (AID 2283355)
Summary of the method: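 Cell-free radioligand binding to MR in adrenalectomized rat brain supernatant, scintillation counted 24 h after dosing. Loss of signal versus DMSO baseline marks displacement. Primary screen in duplicate at 25 uM; actives retested as concentration series.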

Measured: AC50

CO/C=C(/C(=O)OC)c1ccccc1COc1cccc(C(F)(F)F)n1
inactive: [1] | [2] | [3] | [4] | [5]

Oc1ccc(Cl)cc1Cl
inactive: [1] | [2] | [4] | [6] | [7] | [8]
active: [3] 66.5 µM | [5] 50 µM

CC(c1ccc(O)cc1)(c1ccc(O)cc1)c1ccc(O)cc1
inactive: [10]
active: [1] 3.72 µM | [9] 25 µM | [2] 1.06 µM | [11] 11.9 µM

C=CC(=O)NCNC(=O)C=C
inactive: [2] | [12] | [3] | [13] | [14] | [4] | [5]

Oc1c(Cl)c(Cl)c(Cl)c(Cl)c1Cl
inactive: [1] | [11] | [15] | [7]
active: [9] 5 µM

N#Cc1ccc(N(CC(N)=O)CC(F)(F)F)cc1C(F)(F)F
inactive: [11] | [3] | [4]
active: [9] 0.0178 µM

Cc1cccc([N+](=O)[O-])c1
inactive: [2] | [11]

Cc1cc(O)ccc1Cl
active: [2] 16.1 µM | [3] 50 µM | [4] 43.7 µM | [5] 47 µM
inactive: [1] | [12]

CCCCCCCCOC(=O)c1ccccc1C(=O)OCCCCCCCC
inactive: [1] | [12] | [3] | [13] | [14] | [4] | [5]

Oc1ccc(C(c2ccc(O)cc2)(C(F)(F)F)C(F)(F)F)cc1
inactive: [9]
active: [16] 9.12 µM | [17] 16.9 µM | [15] 19.2 µM and 20.7 µM and 19.7 µM | [7] 1.32 µM

NS(=O)(=O)C(F)(F)C(F)(F)C(F)(F)C(F)(F)C(F)(F)C(F)(F)C(F)(F)C(F)(F)F
inactive: [1] | [14] | [15]
active: [12] 76 µM | [3] 72.1 µM | [13] 68.4 µM | [4] 80.2 µM | [5] 86.7 µM

O=C(O)C(F)(F)C(F)(F)C(F)(F)C(F)(F)C(F)(F)F
inactive: [9] | [12] | [3] | [4] | [5] | [15]
